Inhibition data for 93 compounds are collected here from PubChem BioAssay AID588727 (Southern Research Specialized Biocontainment Screening …, 2011).

Out of some 350,000 compounds screened, about 450 (0.13%) were called active. How the calls were made is not given here. The list is a sample of the results. Results with a measured potency or affinity are listed apart.

This assay is described as follows: inhibitors of VEEV TC-83 cytopathic effect, confirmation, Vero cells (AID 588727). The settings on record: VEEV TC-83 cytopathic effect inhibition, at 20 µM.
[1] abbreviates: stronger effect = higher value unless noted.
Setting [2] is: measured here: 10K pilot screen inhibition, stronger effect = higher value.

As for `CCOc1ccc(N2CC(C(=O)Nc3cccc(C(=O)NC4CC4)c3)CC2=O)cc1` (stereo not given), under setting [1], the inhibition was 1.22% (inactive). The same measure, in the same setting: for `Cc1ccccc1OCC(=O)Nc1ccc(N2CCOCC2)cc1N1CCOCC1` the value was 6.68% (inactive). Regarding `COc1ccc(C2(C)NC(=O)NC2=O)cc1OC` (stereo not given), the inhibition entry under setting [1] was “inactive”.

Take `COc1ccc(OC(C)c2ccc(C#N)c(=O)[nH]2)cc1` (stereo not given): under setting [1], the inhibition is 1% (inactive).

For the compound `Cc1cc(=O)[nH]c(SCn2nnc3ccccc3c2=O)n1`, the inhibition under setting [1] is 0.62% (inactive). Take `COc1ccc(S(=O)(=O)c2c(O)c3ccc(C(=O)Nc4ccccc4Cl)cc3[nH]c2=O)cc1`: the inhibition under setting [1] was 0.45% (inactive).

For `O=C1COc2ccc(C(=O)COC(=O)c3ccc(S(=O)(=O)C(F)F)cc3)cc2N1`, the inhibition under setting [1] is 3.01% (inactive). Consider `COc1cc(/C=N/NC2=NS(=O)(=O)c3ccccc32)cc(OC)c1OC`, for which the inhibition under setting [1] is 0.18% (inactive). Consider `CC12CC[C@H]3[C@@H](CCC4(O)C[C@H](O)CCC34/C=N/NC(=O)c3ccccc3Cl)C1(O)CCC2C1=CC(=O)OC1` (stereo not given in full), for which the inhibition under setting [1] is 2.51% (inactive). Regarding `C[C@]12CC[C@H]3[C@@H](CC[C@]4(O)C[C@@H](O)CC[C@]34C=O)[C@@]1(O)CC[C@@H]2C1=CC(=O)OC1`, the inhibition under setting [1] is 24.6% (inactive).

With `Fc1ccc(-c2nnc(Cc3ccc(Cl)cc3)o2)cc1`, the inhibition entry under setting [1] was “inactive”. In the case of `Cc1ccc(OCCSc2nc(N)cc(N)n2)cc1`, the inhibition under setting [1] is 3.61% (inactive). On the same count and under the same terms, in the case of `O=C(c1ccc(F)cc1)c1ccc(-c2ccc(F)cc2)nc1` it was 1.5% (inactive). As to `Cc1cc(C)c2nc(N(CCCN(C)C)C(=O)c3ccc4c(c3)OCCO4)sc2c1`, the inhibition under setting [1] was 11.7% (inactive). The same measure, in the same setting: in the case of `COc1ccc(Cl)c2sc(N(CCN(C)C)C(=O)c3ccc4c(c3)OCCO4)nc12` it was 3.95% (inactive); in that of `CN(Cc1ccccc1)C(=O)CN(C)S(=O)(=O)c1ccc(F)cc1`, 0.12% (inactive). Consider `Cc1c(NC(=O)COC(=O)c2cc(-c3cccc4ccccc34)nc3ccccc23)c(=O)n(-c2ccccc2)n1C`, for which the inhibition under setting [1] is 2.81% (inactive). In the case of `COc1ccc2cc(-c3cc(C(=O)OCC(=O)Nc4c(C)n(C)n(-c5ccccc5)c4=O)c4ccccc4n3)ccc2c1`, the inhibition result under setting [1] is “inactive”. On the same count and under the same terms, for `CC(C)[C@H](NC(=O)C1CC(=O)N(c2ccc3c(c2)OCCO3)C1)C(=O)NC1CCCC1` (stereo not given in full) the value was 3.54% (inactive); for `O=C(CSc1nnc(-c2ccccc2Br)o1)N1CCOCC1`, 0.96% (inactive).

On to `O=C1NC(=O)C(Cc2cccc(Oc3ccccc3)c2)S1` (stereo not given), for which the inhibition under setting [1] is 0.8% (inactive). On the same count and under the same terms, in the case of `Cc1ccccc1N1C(=O)C(Cc2ccc(F)cc2)S/C1=C(\C#N)C(N)=O` (stereo not given) it was 0.67% (inactive). The same measure, in the same setting: in the case of `Nc1ccc(CC2SC(=O)NC2=O)cc1` (stereo not given) it was 0.36% (inactive); in that of `Cc1ccc(CC2SC(=O)NC2=O)cc1Cl` (stereo not given), 4.25% (inactive); in that of `COc1ccc(/C=C(/NC(=O)c2ccccc2)C(=O)N2CCCC2)cc1`, 1.46% (inactive). The same measure, in the same setting: for `CCN(Cc1ccccc1)C(=O)c1ccc(N(C)S(=O)(=O)c2ccc(C)cc2)cc1` the value was 10.1% (inactive); for `CC(=O)NC1=NN(C(C)=O)C(c2ccc(C)cc2)S1` (stereo not given), 0.39% (inactive). Regarding `Cc1[nH]c2ccccc2c1/C=N/NC(=O)c1cccc(F)c1`, under setting [1], the inhibition is 4.66% (inactive). Take `CCOC(=O)CNC(=O)CSc1nc(C(C)C)nc2c1cnn2-c1ccccc1`: the inhibition under setting [1] is 8.46% (inactive). In the case of `COc1ccc(-c2cc(=O)oc3cc(OC(C)C(=O)NCCCn4ccnc4)ccc23)cc1` (stereo not given), under setting [1], the inhibition was 1.83% (inactive). For the compound `CCCc1nc2c(=O)n(C)c(=O)[nH]c2n1CCC`, the inhibition under setting [1] was 0.72% (inactive).

With `CCn1c(=O)c2[nH]c(SC)nc2n(CC)c1=O`, the inhibition under setting [1] was 1.13% (inactive). On the same count and under the same terms, for `COc1ccccc1-c1ccc2c(c1)O[C@@H](CN(C)C(=O)Nc1cccc(F)c1)[C@H](C)CN([C@H](C)CO)S2(=O)=O` the value was 5.59% (inactive); for `O=C(N/N=C(\CC(=O)c1cccs1)C(F)(F)F)c1cccnc1`, “inactive”; for `O=C(N/N=C(/CC(=O)c1cccs1)C(F)(F)F)c1ccc(O)cc1`, 0.06% (inactive). Still for that read-out and setting: for `CCOCCn1c(CN2CCN(c3cccc(Cl)c3)CC2)nc2c1c(=O)n(C)c(=O)n2C` the value was “inactive”; for `COc1ccc(N2CCN(C(=O)c3cc(=O)c4cc(Cl)ccc4o3)CC2)cc1`, 0.39% (inactive); for `COC(=O)c1ccc(C(=O)OCc2nc3cc4ccccc4cc3[nH]2)cc1`, 0.06% (inactive).

Take `Nc1ccc(C(=O)OCc2nc3ccccc3[nH]2)cc1`: the inhibition under setting [1] is 2.64% (inactive). Still for that read-out and setting: in the case of `COc1ccc(CN(CC(=O)NCc2ccc(F)cc2)C(=O)c2csnn2)cc1` it was 1.52% (inactive); in that of `COc1ccc(NC(=O)c2nc[nH]c2C(=O)NCC(=O)OC(C)(C)C)cc1`, 3.26% (inactive); in that of `Cc1cccc(C(=O)NNC(=S)NC(=O)c2ccccc2)c1`, 46.7% (inactive).

For the compound `Cc1ccc(C(=O)NC(=S)NNC(=O)c2ccccc2)cc1`, the inhibition under setting [1] is 0.96% (inactive). With `Cc1cccc(C(=O)NC(=S)NNC(=O)c2cccs2)c1`, the inhibition result under setting [1] is “inactive”. As to `O=C(NNC(=S)NC(=O)c1ccccc1)c1ccc(O)cc1`, under setting [1], the inhibition is 4.47% (inactive).

On to `O=C(NNC(=S)NC(=O)c1cccs1)c1ccc(O)cc1`, for which the inhibition under setting [1] was 3.95% (inactive). Still for that read-out and setting: for `O=C(NNC(=S)NC(=O)c1ccco1)c1ccc(F)cc1` the value was 0.7% (inactive).

Turning to `Cc1cccc(C(=O)NC(=S)NCc2ccccc2)c1`, under setting [1], the inhibition was 2.47% (inactive). Still for that read-out and setting: in the case of `Cc1ccc(C(=O)NNC(=O)c2ccco2)cc1` it was 1.42% (inactive); in that of `COc1ccccc1NC(=O)C1CCN(S(=O)(=O)c2cccc3nonc23)CC1`, 9.33% (inactive).

In the case of `CCOC(=O)c1ccc(NC(=O)CSc2nnc(CNc3ccc(OC)cc3)n2C)cc1`, under setting [1], the inhibition is 0.98% (inactive). On the same count and under the same terms, for `O=C(c1ccc(N2CCOCC2)c([N+](=O)[O-])c1)N1CCCCC1` the value was 2.47% (inactive); for `CC1CC(C)CN(CCCNC(=O)CN2C(=O)c3cccnc3Oc3ccccc32)C1` (stereo not given), “inactive”; for `O=C(CCC(=O)OCC(=O)c1ccc([N+](=O)[O-])cc1)Nc1ccccc1Cl`, “inactive”. As for `CCOc1ccc(CN2CCN(Cc3cn(CC)nc3C)CC2CCO)cc1` (stereo not given), under setting [1], the inhibition result was “inactive”. For `CCOC(=O)c1sc2nc(C)nc(Nc3ccc(OC)cc3)c2c1C`, the inhibition under setting [1] was 3.17% (inactive). On to `COc1ccc(C(=O)Nc2ccccc2C(=O)N2CCCCCC2)cc1OC`, for which the inhibition under setting [1] is 5.61% (inactive).

For the compound `CN1CCN(CCC(=O)Nc2ccc(C3CCCC3)cc2)CC1`, the inhibition under setting [1] was 4.6% (inactive).

Turning to `O=C(Nc1ccc(N2CCN(C(=O)c3ccco3)CC2)cc1)c1cccnc1Cl`, the inhibition is, setting by setting: (stronger effect = higher value) 0.8% (inactive); under setting [2], 1.86%. In the case of `COc1ccc(C)cc1NC(=O)C1CCN(C(=O)Cc2ccccc2)CC1`, the inhibition under setting [1] was 0.59% (inactive).

For the compound `Cc1cccc(C(=O)NC(=S)NNC(=O)COc2c(C)cccc2C)c1`, under setting [1], the inhibition was 1.29% (inactive). As for `COc1ccc(C(=O)NNC(=S)NC(=O)c2ccc(OC)cc2)cc1`, the inhibition under setting [1] was 2.82% (inactive).

`Cc1cccc(C)c1OCC(=O)NNC(=S)NC(=O)C1CC1`: under setting [1], the inhibition was 9.29% (inactive). The same measure, in the same setting: for `COc1ccccc1C(=O)NNC(=S)NC(=O)c1sc2ccccc2c1Cl` the value was 4.48% (inactive); for `O=C(COc1ccccc1)NNC(=S)NC(=O)c1ccccc1`, 52.2% (inactive); for `COc1ccc(C(=O)NC(=S)NNC(=O)c2ccc(C)cc2)cc1`, 50.1% (inactive). The same measure, in the same setting: for `COc1ccc(C(=O)NC(=S)NNC(=O)COc2ccccc2)cc1` the value was 1.92% (inactive).

For `COc1ccccc1C(=O)NC(=S)NNC(=O)c1sc2ccccc2c1Cl`, the inhibition under setting [1] is 0.8% (inactive). The same measure, in the same setting: in the case of `CCCc1nnc(NC(=O)CNc2ccc(F)cc2)s1` it was 1.71% (inactive). Turning to `CN(C)c1ccc(CNC(=O)c2cc(S(=O)(=O)N3CCCC3)cn2C)cc1`, the inhibition is 0.58% (inactive) (stronger effect = higher value) and 0.765% under setting [2]. As for `Cc1ccc(C)c(S(=O)(=O)N/N=C/c2ccc(N3CCOCC3)cc2)c1`, the inhibition under setting [1] was 13% (inactive). Same read-out and setting: in the case of `COc1ccc(-c2nnc(SCc3cccc(C)c3)n2N)cc1` it was 1.8% (inactive); in that of `O=c1n(Cc2ccccc2Cl)nc2n1-c1ccccc1SC2`, 1.6% (inactive).

Take `CN1CCN(NC(=O)c2cn(-c3ccccc3)nc2-c2cccc(Br)c2)CC1`: the inhibition under setting [1] was 4.96% (inactive). `COc1ccc(C(=O)NNC(=S)NC(=O)c2ccco2)cc1`: the inhibition under setting [1] is 3.21% (inactive).

On to `O=C(NC(=S)NNC(=O)c1cc2ccccc2cc1O)c1ccco1`, for which the inhibition under setting [1] was 35.8% (inactive). Same read-out and setting: for `COc1ccc(C(=O)NC(=S)NCCc2ccccc2)cc1` the value was “inactive”; for `O=C(CCc1ccccc1)NNC(=S)NC(=O)c1ccccc1`, 8.58% (inactive). Same read-out and setting: in the case of `CC1CCN(c2ccc(C(=O)OCC(=O)NCCN3C(=O)CSC3=O)cc2[N+](=O)[O-])CC1` it was 2.94% (inactive); in that of `Nc1nc(=O)n(C2CCCO2)cc1Br` (stereo not given), “inactive”. Still for that read-out and setting: in the case of `CCCCn1nnnc1SCC(=O)NCc1ccco1` it was 0.76% (inactive); in that of `CCOc1ccc(CCNC(=O)CCc2nnc3ccc(N4CCOCC4)nn23)cc1OCC`, 0.04% (inactive); in that of `CCN(CC(=O)Nc1ccc(NC(C)=O)cc1)C(=O)C12CC3CC(CC(Cl)(C3)C1)C2`, “inactive”. In the case of `Cn1cc(C(=O)Nc2ccc(Cl)c(Cl)c2)cn1`, under setting [1], the inhibition is 0.63% (inactive). Take `O=C(Nc1ccc(F)c([N+](=O)[O-])c1)c1cccs1`: the inhibition under setting [1] was 0.78% (inactive). Same read-out and setting: in the case of `O=C(NC(Cc1c[nH]c2ccccc12)C(=O)O)c1cccs1` (stereo not given) it was 0.43% (inactive); in that of `O=C(NC(Cc1c[nH]c2ccccc12)C(=O)Nc1ccc(OC(F)(F)F)cc1)c1cccs1` (stereo not given), 11.9% (inactive). `O=C(NC(Cc1c[nH]c2ccccc12)C(=O)N/N=C/c1ccc(Cl)cc1)c1cccs1` (stereo not given): the inhibition under setting [1] was 6% (inactive). With `Cc1cc(C)nc(N2C(=O)CC(C(=O)O)NC2=NCCc2c[nH]c3ccccc23)n1` (stereo not given), under setting [1], the inhibition entry is “inactive”. On the same count and under the same terms, in the case of `COc1ccc(/C=N/NC(=O)c2c(-c3ccccc3)noc2C)cc1` it was 1.23% (inactive); in that of `COc1cc2nc(N(CCCN(C)C)C(=O)c3ccc(S(=O)(=O)N4CCc5ccccc54)cc3)sc2cc1OC`, 5.52% (inactive).

Turning to `CN(C)CCCN(C(=O)c1ccc(S(=O)(=O)N2CCc3ccccc32)cc1)c1nc2c(Cl)cccc2s1`, under setting [1], the inhibition was 12.6% (inactive). The same measure, in the same setting: in the case of `O=C(NC1CONC1=O)OCC(Cl)(Cl)Cl` (stereo not given) it was “inactive”.

The term inhibition denotes how much of the control response was suppressed.
